From PubChem BioAssay AID651958 (The Scripps Research Institute Molecular Screening Center, 2012) come the findings set out here.

Screen size: about 370,000 compounds; about 2,000 (0.54%) were called active. This excerpt belongs to a sample that is enriched for actives. Unmarked numbers belong to inactive results. Rule as the data show it: active = inhibition above about 30%; inactive = the rest.

This assay relates to Crimean-Congo hemorrhagic fever virus L polyprotein viral ovarian tumor (vOTU) protease domain. Put plainly: CCHFV vOTU protease inhibitors, primary screen, biochemical, Pep-AMC substrate, fluorescence (AID 651958). Also: 0% = vehicle wells with enzyme and 100% = no enzyme wells. The following applies: at 11.5 µM, active compounds read high.
For `Cc1ccc(S(=O)(=O)/N=S(\C)C(C)C)cc1` (stereo unspecified), the inhibition is -11.6%.
As to `CC(C)N1CCC(NC(=O)Nc2ccccc2)CC1`, the inhibition was -6.34%.
Regarding `CCOc1ccc(C2C(C#N)=C(N)N(N(C)C)C3=C2C(=O)CCC3)cc1` (stereo unspecified), the inhibition is 16.2%.
Regarding `Cc1ccc([C@H]2C[C@H](O)[C@@H](n3cc(COC(=O)c4ccccc4)nn3)CN2C(=O)C2CCCCC2)cc1`, the inhibition is 9.18%.
On to `CCc1nc2ccc(C(=O)Nc3ccc(OC)c(OC)c3)cn2c1N(C)C(=O)c1cccc(OC)c1`, for which the inhibition is 7.94%.
For the molecule `CN1[C@H](Cc2ccccc2)COc2cccc(N3CCSCC3)c2S1(=O)=O`, the inhibition was -7.16%.
Regarding `CCc1cc(C(=O)N(CC)CC(=O)Nc2c(F)cccc2F)sc1C`, the inhibition was 19.1%.
Consider `CCN1CCN(CC(=O)c2cc(OC)c(OC)c(OC)c2)CC1`, for which the inhibition is -2.49%.
`NNC(=O)c1cccc(COCC(F)(F)C(F)F)c1`: the inhibition is -1.18%.
`CCN(CC)CCn1c(=S)[nH]c2ncccc2c1=O`: the inhibition was 3.47%.
For `CCOc1ccc(CNC(=O)C2CC(=O)N(C3CCCC3)C2)cc1OC` (stereo unspecified), the inhibition is 4.25%.
As for `CC1(C)CC(=O)C(N=Nc2c(F)cccc2F)=C(O)C1`, the inhibition was 10.4%.
On to `CN(Cc1c(F)cccc1Cl)C(=O)COC(=O)Cn1cnc2ccccc2c1=O`, for which the inhibition is -6.54%.
For `O=C(CCS(=O)(=O)c1ccccc1)Nc1ccc(Cl)c(Cl)c1`, the inhibition is 13.1%.
Regarding `C=CCn1c(SCc2cccc(F)c2)nc2cc(C(=O)N3CCC(C(N)=O)CC3)ccc2c1=O`, the inhibition is 14.2%.
On to `CCc1cccc(C)c1N(C(=O)Cn1c(CO)nc2ccccc21)C(C)COC` (stereo unspecified), for which the inhibition was 6.13%.
As to `CSCCC(NC(=O)COc1ccccc1)C(=O)N(C)CC(=O)Nc1ccc(C)cc1` (stereo unspecified), the inhibition was 9.4%.
Consider `COc1cccc(NC(=O)Nc2nnc(N3CCCCC3C)s2)c1` (stereo unspecified), for which the inhibition is 8.79%.
Regarding `CC(C)CN1CCC1(C)C(=O)Nc1ccc(OC(F)F)cc1` (stereo unspecified), the inhibition was 15.4%.
On to `COC(=O)[C@]12C[C@H](CC(=O)NCc3ccccc3)C(=O)N(CCC3=CCCCC3)C1=C[C@H](C(C)C)O[C@@H]2C1CC1`, for which the inhibition was 23.1%.
With `O=C(/C=C/c1cccs1)c1cc(Cl)ccc1OC(=O)N1CCOCC1`, the inhibition was 10.7%.
On to `CCC(=O)N(C)C(c1ccccc1Cl)c1nnnn1-c1c(C)cccc1C` (stereo unspecified), for which the inhibition was -4.14%.
The result for `O=C1Nc2ccc([N+](=O)[O-])cc2C1=Nc1cccc(CO)c1` reads 58.7% (active); that for `COc1cc(C(=O)OCC(=O)NC23CC4CC(CC(C4)C2)C3)cc(OC)c1OC`, 12.9%.
For `C=CCC[C@@H](CCCCC)OC(=O)/C=C/[C@@H](O)[C@H](O)C[C@H](O)CC=C`, the inhibition was 32.8% (active).
Regarding `CCCCOCCCNC(=O)C[C@@H]1C[C@@]2(C(=O)OCC)CCCC=C2N(CCC2=CCCCC2)C1=O`, the inhibition is 15.7%.
In the case of `COc1cccc(NC(=O)C2C(c3ccccc3)C2(Cl)Cl)c1` (stereo unspecified), the inhibition is -4.86%.
Regarding `CCOC(=O)[C@H]1[C@H]2COc3ccccc3[C@@H]2N2C(=O)CN(Cc3ccccc3)C(=O)[C@@]12C`, the inhibition was -6.74%.
In the case of `Cc1cc(C)cc(NC(=S)NCCCN2CCOCC2)c1` it was 0.01%.
Take `O=C(CNC(c1ccccc1)c1ccccc1)Nc1ccc(F)cc1`: the inhibition was -6.64%.
The result for `N#Cc1c(N)nc2c(c1N)CC(C(F)(F)F)O2` (stereo unspecified) reads -10.2%; that for `CC(=O)Nc1ccc(C(=O)NNC(=O)CCCCC(=O)NNC(=O)c2ccc(NC(C)=O)cc2)cc1`, 2.99%; that for `CCC(C)(C)NC(=O)C(c1ccc(O)cc1)N(Cc1ccco1)C(=O)CCC(=O)Nc1ccccn1` (stereo unspecified), 0.91%.
The result for `COCCn1c(SCc2nc3cc(OC)c(OC)cc3c(=O)[nH]2)nnc1-c1ccncc1` reads -3.09%; that for `CC1=NN(c2ccc(Cl)c(C(=O)O)c2)C(=O)/C1=C/c1ccc(-c2ccccc2[N+](=O)[O-])o1`, 32.7% (active).
The result for `O=C(CSc1nc2[nH]ncc2c(=O)[nH]1)Nc1ccc(F)cc1` reads -2.83%.
As to `Cc1cccc(CN2CCC(n3nccc3NC(=O)c3ccccc3C)CC2)n1`, the inhibition was -2.72%.
As for `CCCn1nc(Oc2nc(NC(C)C)nc(N(C)C)n2)ccc1=O`, the inhibition is -1.37%.
As for `CCN(CC)CCCC(C)n1c2nc(=O)[nH]c(=O)c-2nc2cc(Cl)ccc21` (stereo unspecified), the inhibition was 95.2% (active).
The result for `CC(C)c1ccc(O)c(CN2CCN(c3ccccc3)CC2)c1` reads -12.4%; that for `C=CCn1c(N)cc(=O)nc1SCC(=O)Nc1cccc2ccccc12`, -1.46%; that for `COCCn1nnnc1C(c1cc2ccc(OC)cc2[nH]c1=O)N1CCc2ccccc2C1` (stereo unspecified), 103% (active).
The result for `N#Cc1cccc(CSc2nnc(CCCO)n2-c2ccccc2)c1` reads -2.93%.
With `Cc1ccc(C)c(NS(=O)(=O)c2ccc(OCC(=O)NCc3cccnc3)cc2)c1`, the inhibition was 7.43%.
In the case of `CC(=O)N(C1=C(Cl)C(=O)c2ccccc2C1=O)c1ccc(C(=O)O)cc1`, the inhibition was 99.3% (active).
As for `COc1ccccc1CNS(=O)(=O)c1cc2c3c(c1)CCC(=O)N3CCC2`, the inhibition was 31.9% (active).
In the case of `COc1ccc(CNCCCNCc2ccc(OC)c(OC)c2)cc1OC` it was 5.96%; in that of `CC(=O)Nc1ccc(NC(=O)CSc2nnnn2-c2ccccc2F)cc1`, 2.7%; in that of `Cc1cc(C)c(S(=O)(=O)NN=C2c3ccccc3[C@H]3Cc4csc[n+]4[C@@H]23)c(C)c1`, 82.8% (active).
As to `CCc1ccc(NC(=O)CN2C(=O)COc3ccc(S(=O)(=O)N4CCCC4)cc32)cc1`, the inhibition was -0.54%.
Take `CSCCC(NC(=O)COc1ccccc1)C(=O)N1CCN(c2cccc(C(F)(F)F)c2)CC1` (stereo unspecified): the inhibition was 13.9%.
In the case of `Cc1cc(C)nc(-n2ncc3c2CC(c2ccc(C(C)C)cc2)CC3=O)n1` (stereo unspecified) it was 2.76%; in that of `Cc1ccc(S(=O)(=O)NC2CCCCCC2)cc1C(N)=O`, -2.9%; in that of `O=C(COCc1cc(-c2ccc3c(c2)OCO3)on1)N1CCN(c2cccc(Cl)c2)CC1`, 7.08%.
In the case of `O=C(Nc1ccc(F)cc1)C(=O)c1cn(CC(=O)N2CCOCC2)c2ccccc12`, the inhibition was -0.24%.
Take `CC(=O)Nc1ccc(NC(=O)CSc2nnnn2C2CCCCC2)cc1`: the inhibition was -5.32%.
In the case of `O=c1ccn([C@@H]2O[C@H](CNS(=O)(=O)c3cc4ccccc4s3)[C@@H](O)[C@H]2O)c(=O)[nH]1`, the inhibition is -7.44%.
For `Cc1nnc(NC(=O)Nc2ccc(Cl)c(Cl)c2)s1`, the inhibition is 43.4% (active).
As for `CCOC(=O)N1CCN(Cc2nc3cc(NC(=O)CC)ccc3n2CC)CC1`, the inhibition was 10.5%.
For the molecule `COc1ccc(C(C#N)N2N=C(C)CC2(C)C)cc1` (stereo unspecified), the inhibition was 4.09%.
On to `CC(=O)N1Cc2cc(C(=O)NCc3cccc(F)c3)nc(-c3cccc(C4=CCCCC4)c3)c2[C@H]1CCO`, for which the inhibition is 9.9%.
Take `O=C(NC1CC1)C1=C[C@H](c2coc3ccccc3c2=O)C[C@H](OCCCCO)O1`: the inhibition is -2.05%.
Turning to `COc1cc(OC)cc(C(=O)NCCN2CCC3(CC2)C(=O)NCN3c2ccccc2)c1`, the inhibition is -10.2%.
As to `CN1CCCc2cc(C#N)c(=O)[nH]c21`, the inhibition is -314%.
Turning to `COc1cc(Cl)c(C)cc1NC(=O)[C@@H]1CCCN1C(=O)c1cccs1`, the inhibition was -1.68%.
For `CCC(C)CCN1CCN=C1N(C)C` (stereo unspecified), the inhibition is 10.6%.
The result for `CC(Sc1nncn1C)C(=O)Nc1ccccc1-c1ccccc1` (stereo unspecified) reads 3.71%; that for `Clc1ccc(C2=CSC3=Nc4cccc5cccc(c45)N23)cc1`, 103% (active).
In the case of `CCN(C[C@H]1N[C@@](CC)(C(=O)OC)[C@H]2C(=O)N(Cc3ccccc3)C(=O)[C@@H]12)S(=O)(=O)c1ccc(C(F)(F)F)cc1`, the inhibition was 29.7% (active).
On to `Cc1cccc(C)c1NC(=O)CNC(=O)c1c(C)nn(-c2ccccc2)c1C`, for which the inhibition is 33% (active).
Turning to `CCOc1ccc(NC(=O)CCCCCN2C(=O)[C@@H]3Cc4ccccc4CN3C2=O)cc1`, the inhibition is 13.7%.
`O=C(COc1ccc(Cl)cc1)N1CCN(c2cccc(C(F)(F)F)c2)CC1`: the inhibition was 32.4% (active).
With `O=C(COc1ccc(Cl)cc1)N1CCN(S(=O)(=O)c2ccc(Cl)cc2)CC1`, the inhibition is 9.84%.
`O=C(CSc1nnc2c(n1)[nH]c1ccccc12)NC1CCCCC1`: the inhibition is -13%.
`COc1ccc(CN2C(=O)C(CC(=O)NCc3cccc4ccccc34)CC(C(=O)N3CCOCC3)=C2C)cc1` (stereo unspecified): the inhibition is 7.84%.
The result for `COc1cc(NC(=O)COC(=O)c2ccc([N+](=O)[O-])s2)cc(OC)c1OC` reads 113% (active).
As for `COc1ccc(N2CCN(C3CCCCC3NS(=O)(=O)c3ccccc3)CC2)cc1` (stereo unspecified), the inhibition was 19.5%.
For `O=C(NC1=CC(=O)c2ccccc2C1=O)c1ccccc1`, the inhibition is 101% (active).
For the molecule `C#CCO[C@@H]1C[C@H](n2cnc3c(=O)[nH]c(NC(=O)C(C)C)nc32)O[C@@H]1CO`, the inhibition is -9.39%.
Turning to `CC(C)Oc1ccc(CN2CCC2(C)C(=O)NCc2ccc(C(F)(F)F)cc2)cc1` (stereo unspecified), the inhibition is 35.6% (active).
As to `CCCn1c(=O)c2ccccc2n2c(SCC(=O)/C(C#N)=C(\C)N)nnc12`, the inhibition is -9.66%.
